PubChem BioAssay AID743446 (Broad Institute, 2014)
Results with a measured potency or affinity are listed apart. Unmarked numbers belong to inactive results. No rule for the calls is given here.

Experiment: viability loss in HEK293 cells – cell-based, plate reader, cherry-picked samples, cytotoxicity control, dose response (AID 743446)
Settings: hits give low values; at 26 µM unless noted

SMILES | max activity
O=S1(=O)CCOC[C@H](CC2CCCCC2)N1Cc1ccccc1F | -17.9% [at 0.1 µM]
COc1cccc(NC(=O)Nc2cccc(C(=O)O)c2)c1 | -21.7% [at 3 µM]
Cc1ccc(Nc2nc(N)c3ccccc3n2)cc1C | -37.4%
COc1ccccc1CN(C)C[C@@H]1OCc2cnnn2CCCC(=O)N([C@H](C)CO)C[C@H]1C | 11% [at 0.38 µM]
C[C@H](CO)N1C[C@H](C)[C@H](CN(C)C(=O)Nc2ccc(F)cc2)OCCCC[C@H](C)Oc2ccc(NC(=O)Nc3ccc(F)cc3)cc2C1=O | 17% [at 1.5 µM]
CCc1nnc(NC(=O)CSc2nnc3ncccn23)s1 | 33.7%
N#C[C@@H]1[C@H](c2ccc(C#CC3CCCCC3)cc2)[C@@H](CO)N1C(=O)c1cccc(F)c1 | 43.6% [at 0.09 µM]
O=C(O)c1ccc(Nc2nc3c(s2)CCCC3)cc1 | 49.8% [at 12 µM]
C[C@H](CO)N1C[C@H](C)[C@H](CN(C)C(=O)Nc2ccc3c(c2)OCO3)OCCCC[C@H](C)Oc2ccc(NC(=O)C3CCCCC3)cc2C1=O | 17.6%
COc1ccc2oc(C(=O)NCCc3ccccc3)c(C)c2c1 | -55.4%
CCOc1ccc(C(=O)Nc2cccc(C(=O)O)c2C)cc1Cl | 26.7%
C[C@@H]1CN([C@H](C)CO)C(=O)c2cc(C#CCN(C)C)cnc2O[C@@H]1CN(C)C(=O)CN1CCOCC1 | 12.9% [at 0.195 µM]
